Source: PubChem BioAssay
HPGD block: qHTS Assay for Inhibitors of HPGD (15-Hydroxyprostaglandin Dehydrogenase). 15-hydroxyprostaglandin dehydrogenase [NAD(+)] (Homo sapiens), P15428. purified HPGD, NADH fluorescence kinetic, PGE2 substrate. Potency, µM, for the others: at the top dose activity change, negative = inhibition, usual class: inhibitors. 150,000 compounds, 4.3% hits; also: potency is read from the fitted curve at half-maximal effect
Target sequence (P15428 whole entry, looked up): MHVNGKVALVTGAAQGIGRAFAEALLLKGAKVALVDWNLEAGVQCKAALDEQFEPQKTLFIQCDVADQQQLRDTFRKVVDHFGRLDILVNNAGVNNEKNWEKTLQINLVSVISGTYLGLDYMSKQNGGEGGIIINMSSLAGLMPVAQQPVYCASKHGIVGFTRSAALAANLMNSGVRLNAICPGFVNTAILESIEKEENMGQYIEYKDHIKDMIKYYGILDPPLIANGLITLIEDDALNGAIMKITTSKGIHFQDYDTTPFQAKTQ
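20 nM HPGD preincubated 15 min at room temperature with compound in 50 mM Tris-HCl pH 8, 0.01% Tween 20. Started with 1 mM NAD+ and 30 uM prostaglandin E2; NADH fluorescence (360/450 nm) read 5 times over 30-s intervals, last minus first.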
Lamin A splicing: qHTS Assay for Modulators of Lamin A Splicing; HeLa LMNA splicing GFP/RFP minigene ratio, 48 h; Potency, µM (series often up to 46.1 µM), inactives show at the highest dose ratio change, negative = inhibition, usual class: inhibitors; 200,000 compounds, 0.01% hits; active = well fitted inhibition curve with a large enough effect in the signal ratio, with a control signal flat, not every such curve was filed as active; inconclusive = small, poorly fitted or top-dose-only effect, or effect the other way, or a change in a side signal; the % refers to the signal ratio; also: potency is read from the fitted curve at half-maximal effect
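Read-out is the ratio of GFP to DsRed2 object intensity, acquired by 488 nm laser-scanning cytometry on HeLa lamin A-EGFP minigene reporter cells. Compound incubation 48 hrs at 37 °C in Opti-MEM with 2% FBS; DMSO 0.5% final.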
PNC assembly inh: High Content Assay for Compounds that inhibit the Assembly of the Perinucleolar Compartment. 140,000 compounds, 3.1% hits. activity change (PNC), negative = inhibition, % at 10 µM. AID 2417, 2010. PC3M PTB-GFP, PNC prevalence imaging, 16 h; active compounds read low;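 active = readout at or below -70, meaning at least 70% loss of cells showing the perinucleolar compartment, a nuclear body marking cancer cells; inconclusive = readout between -30 and a set limit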;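 also: plate controls were DMSO wells for no effect and camptothecin positive control wells for full effect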
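Compounds are pinned in duplicate onto adhered PC3M cells stably expressing GFP-tagged PTB and incubated 16 h at 37 C. Cells are then fixed, nuclei stained with Hoechst, and PNC-positive cells counted.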
ALDH1A1 block: qHTS Assay for Inhibitors of Aldehyde Dehydrogenase 1 (ALDH1A1) | Potency, µM (series often up to 75.3 µM), without a hit: top-dose activity, negative = inhibition, usual class: inhibitors | Purified ALDH1A1, NADH fluorescence, propionaldehyde substrate | Aldehyde dehydrogenase 1A1 (Homo sapiens), P00352 | 220,000 compounds, 7.3% hits | AID 1030, 2008;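 also: potency is read from the fitted curve at half-maximal effect; plate controls were no enzyme wells and a reference inhibitor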
12-hLO inh: qHTS Assay for Inhibitors of 12-hLO (12-human lipoxygenase). purified 12-hLO, xylenol orange hydroperoxide absorbance. 150,000 compounds, 0.12% hits. Polyunsaturated fatty acid lipoxygenase ALOX12 (Homo sapiens), P18054. AID 1452, 2008. Potency, µM (doses to about 57.1 µM), for inactives: top-dose activity change, negative = inhibition, most hits filed as inhibitors; active = well fitted inhibition curve with a large enough effect; inconclusive = small, poorly fitted or top-dose-only effect; also: potency is read from the fitted curve at half-maximal effect; nearly all actives have a fitted effect of over 55% in size
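150 nM 12hLO, 25 mM Hepes pH 7.0 + 0.01% Triton X-100; cpd preinc 15 min RT; 40 uM arachidonic acid, 30 min RT; Fe-XO 30 min; A573/A405 ratio as read-out.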
An asterisk follows results filed as active; ? = inconclusive; nt = not tested or not shown; [ ] = another dose, or the depositor's remark. In the library only some 10% were active in any assay of this set; here they are far more common. Unless noted, calls follow the shape of the dose curve; as a rule, active = well fitted inhibition curve with a large enough effect (not every such curve was filed as active); inconclusive = small, poorly fitted or top-dose-only effect, or another doubt; inactive = no such curve, though single readings can be large or run the other way. Unless noted, % is scaled to controls: 0 for no effect and ±100 for the full control effect.

SMILES | HPGD block | Lamin A splicing | PNC assembly inh | ALDH1A1 block | 12-hLO inh
CC(C)Cn1c2c(c(O)c(C(=O)Nc3nccs3)c1=O)CCCC2 | -4.8% | ? | 15.0 | 14.1µM* | -9.2%
CSc1cccc(-n2c(C)cc(C(N)=O)c2C)c1 | 4.47µM* | 9.8% | -13.8 | 6.4% | 2.8%
CCN(CC)CCN(Cc1cc2cc3c(cc2[nH]c1=O)OCCO3)C(=O)NC1CCCCC1 | ? | 3.9% | ? | ? | 1.4%
Cc1ccc(OCC(=O)NCC(=O)OCc2cc(=O)n3nc(CC(C)C)sc3n2)cc1 | nt | -7.6%[46 µM] | nt | nt | nt
COc1ccc(OC)c(C2CC(c3c(-c4ccccc4)c4cc(Cl)ccc4[nH]c3=O)=NN2S(C)(=O)=O)c1 (configuration not stated) | -14.9% | 6.7% | ? | ? | -2.8%
CCC(C)C(=O)Nc1nc(-c2ccc3c(c2)NC(=O)CO3)cs1 (configuration not stated) | -26.1% | -17.4% | 44.9 | 20µM* | -0.7%
CC(O)CNCCNCc1c(OCc2ccccc2)ccc2ccccc12 (configuration not stated) | -9.2% | 1.2% | -8.9 | 28.2µM* | -2.9%
Cc1ccccc1C(=O)N/N=C/c1ccsc1C | -16.5% | 11.6% | 69.4 | -11.3% | 0.2%
CN(C)c1ccc(C2N(c3ccc(F)cc3)C(=O)C3CCCN32)cc1 (configuration not stated) | -25.4% | 4.5% | -4.2 | 0.631µM* | -4.7%
O=S(=O)(NC1CCCCC1)c1cccc(-c2nnc(-c3ccccc3)o2)c1 | 17.8µM* | ? | 35.1 | ? | -7.6%
Cc1ccc2c(c1)c1c(c(=O)n(-c3ccccc3)c(=O)n1CC(=O)N1CCCC1)n2C | nt | -14.9%[46 µM] | nt | nt | nt
Cn1cccc1/C=C1/SC(=S)N(CC(=O)O)C1=O | nt | nt | nt | 28.2µM* | nt
COc1ccc(-c2csc(NC(=S)NC(=O)/C=C/c3ccco3)n2)cc1Br | nt | ? | nt | 5.6% | nt
COc1ccc2nc(SCC(=O)Nc3ccc4c(c3)CCC4)[nH]c2c1 | -9.6% | ? | 8.4 | 11.2µM* | -0.4%
COc1ccc(S(=O)(=O)N(C)CC(=O)N2CCN(Cc3ccccc3)CC2)cc1C | -15.3% | ? | ? | 15.8µM* | 3.2%
Cc1cccc(NC(=O)C(=O)NCC(c2cccnc2)N2CCN(Cc3ccccc3)CC2)c1 (configuration not stated) | nt | 15.1%[46 µM] | nt | nt | nt
COc1ccc(-c2cc(-c3n[nH]c(=S)n3-c3cc(OC)ccc3OC)[nH]n2)cc1 | ? | ? | 3.6 | 20µM* | -7.0%
CCSc1nc2c(c(-c3ccc(C)o3)c1C#N)CCCC2 | ? | ? | -100.0* | ? | -2.1%
O=C(Nc1ccccc1)C1=C(O)CC(c2ccc(Cl)cc2)N2CCN=C12 (configuration not stated) | -2.9% | ? | ? | 14.1µM* | -0.7%
CC(C)CC(=O)OCc1cc(=O)n2nc(C3CCCCC3)sc2n1 | nt | 14.0%[46 µM] | nt | nt | nt
Cc1cccc2cc(CN(CCCN3CCOCC3)Cc3nnnn3C(C)(C)C)c(=O)[nH]c12 | -5.1% | 5.2% | 37.9 | 25.1µM* | -1.2%
COC(=O)/C=C1\SC(=Nc2ccc(OC)cc2)NC1=O | nt | -28.4%[46 µM] | nt | -4.0% | nt
COC(=O)N[C@@H](c1cccc(C)c1)[C@@H](C)[N+](=O)[O-] | -6.4% | nt | nt | -0.5% | nt
CCc1ccc(OCc2ccccc2C(=O)Nc2ccc3nc(C)cc(N)c3c2)cc1 | -14.8% | nt | nt | -5.5% | -6.6%[0.00818 µM]
O=C(O)CCSc1nnnn1-c1ccccc1 | nt | 4.1% | -15.2 | -2.0% | 0.2%
SMILES | HPGD block | Lamin A splicing | PNC assembly inh | ALDH1A1 block | 12-hLO inh
COC(=O)C1C2C=CC(C3CC23)C1C(=O)OCC(=O)c1ccc(OC)cc1 (configuration not stated) | 28.2µM* | -10.8% | 16.0 | 6.31µM* | -1.3%
CSc1nc(N)c2ncn([C@H]3O[C@H](COP(=O)(O)OP(=O)(O)OP(=O)(O)O)[C@@H](O)[C@@H]3O)c2n1 | -0.8% | nt | nt | -1.4% | -3.7%
CCOC(=O)c1sc2ccccc2c1S(=O)(=O)Nc1c(C)cccc1C | nt | -21.3%[46 µM] | nt | nt | nt
O=c1c(C(c2ccc(O)cc2)c2c(O)nc3n(c2=O)CCS3)c(O)nc2n1CCS2 | 12.6µM* | -9.7% | 13.6 | 12.6µM* | -16.1%
O=C(c1ccc(Cl)cc1)C1CCCN(Cc2ccc(Oc3ncccn3)cc2)C1 (configuration not stated) | nt | 13.3%[46 µM] | nt | 28.2µM* | nt
CCN(CC)S(=O)(=O)c1cc(NS(=O)(=O)c2cccc(Cl)c2)ccc1C | -4.0% | ? | 75.0 | 17.8µM* | 0.6%
CCOc1ccc(C(=O)CN2CCN(S(=O)(=O)c3ccc(OC)cc3)CC2)cc1 | -5.7% | 1.2% | -14.0 | 20µM* | -3.1%
